# From the supplement of paper PMC8728848
# Only a selection was taken, and the strongest signals are over-represented in it overall.
# B1: PX14379D-pdi-530-26-530 (Parabacteroides distasonis) (protein)
# chain: DETVYDKLPADDFGQSTAELNALIGNSHNTMKKFWTEYMHLSECSGSMAVTPTRRGGDWYDGGQYREIYMHTWTSQTSRVKSAWKAATEAIGTCNEAIRKLQNSEILTEEEKAQDVADLRGVRAFWIYVMMDYWGNIPLLTEFHPTDKVFPGNSSRQEVFDWLIQEVEEIKDICPPATTENYGSFTQGAAYSLLAKLYLNAEAWGVTFSGNAYQKVIDNCDKVMAMGYILEPNWKDNFSVTNENSKEAILAATFSSSDTGNDGNVKNELHNNTLHYKDYLSLGITASGTWNGICAQPEYVRLFDEEDARLDGTFLTGLMIDKSTGKPIMTDHNNELNHTIDVNMIPGMEYDGTNWSAVEQHDGARCFKWEFASDLTSSMGNDFHIFRLADIYLMKAEALLRGGGSVSEATALVNTIRERGYGNSDHNYATVTLKEVQLERRLELAWEVYSRQDDIRFGCFTTGMWPQSNCERKADDYLKLLPVSQDAWQVNPNLKQNPGYAAFSK
# Experiments:
# Assay in all cases: glycan array binding signal (z-score within array); higher = stronger binding
# Details in all cases: glycan notation: IUPAC condensed, linker removed
# [1] = target: Fuc(a1-2)Gal(b1-3)GalNAc(a1-3)[Fuc(a1-2)]Gal(b1-4)GlcNAc
# Outline: (§1)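 The binding signal is a Z-score computed within each array. Data were drawn from 3228 arrays in the Consortium for Functional Glycomics database, restricted to those with a known protein sequence. Scores were averaged over arrays of the same protein sequence at different concentrations or buffers, and over linkers, and negative values can be taken as non-binding.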
# [2] = target: Fuc(a1-2)Gal(b1-4)GlcNAc(b1-2)Man(a1-3)[Fuc(a1-2)Gal(b1-4)GlcNAc(b1-2)Man(a1-6)]Man(b1-4)GlcNAc(b1-4)[Fuc(a1-6)]GlcNAc
# Outline: as §1
# [3] = target: Fuc(a1-2)Gal(b1-4)[Fuc(a1-3)]GlcNAc(b1-2)[Fuc(a1-2)Gal(b1-4)[Fuc(a1-3)]GlcNAc(b1-4)]Man(a1-3)[Fuc(a1-2)Gal(b1-4)[Fuc(a1-3)]GlcNAc(b1-2)Man(a1-6)]Man(b1-4)GlcNAc(b1-4)GlcNAc
# Outline: as §1
# [4] = target: Fuc(a1-2)Gal(b1-4)[Fuc(a1-3)]GlcNAc(b1-3)Gal(b1-4)[Fuc(a1-3)]GlcNAc(b1-3)Gal(b1-4)[Fuc(a1-3)]GlcNAc
# Outline: as §1
# [5] = target: Fuc(a1-2)Gal6S(b1-3)GlcNAc6S
# Outline: as §1
# [6] = target: Fuc(a1-2)[Gal(a1-3)]Gal(b1-4)GlcNAc(b1-2)Man
# Outline: as §1
# Fuc(a1-3)GlcNAc = target: Fuc(a1-3)GlcNAc
# Outline: as §1
# [7] = target: Fuc(a1-3)[Gal(b1-4)]GlcNAc
# Outline: as §1
# [8] = target: Fuc(a1-3)[GalNAc(b1-4)]GlcNAc
# Outline: as §1
# [9] = target: Gal(a1-3)Gal(b1-3)[Fuc(a1-4)]GlcNAc(b1-2)Man(a1-3)[Gal(a1-3)Gal(b1-3)[Fuc(a1-4)]GlcNAc(b1-2)Man(a1-6)]Man(b1-4)GlcNAc(b1-4)GlcNAc
# Outline: as §1
# Gal(a1-3)Gal(b1-4)Glc = target: Gal(a1-3)Gal(b1-4)Glc
# Outline: as §1
# [10] = target: Gal(a1-3)[Gal(a1-4)]Gal(b1-4)GlcNAc
# Outline: as §1
# [11] = target: Gal(b1-3)GlcNAc(b1-6)Gal(b1-4)GlcNAc
# Outline: as §1
# [12] = target: Gal(b1-4)GlcNAc(b1-3)Gal(b1-3)GlcNAc
# Outline: as §1
# [13] = target: Gal(b1-4)GlcNAc(b1-3)Gal(b1-4)GlcNAc(b1-2)Man(a1-3)[Gal(b1-4)GlcNAc(b1-3)Gal(b1-4)GlcNAc(b1-2)Man(a1-6)]Man(b1-4)GlcNAc(b1-4)GlcNAc
# Outline: as §1
# [14] = target: Gal(b1-4)GlcNAc(b1-3)Gal(b1-4)GlcNAc(b1-3)Gal(b1-4)GlcNAc
# Outline: as §1
# [15] = target: Gal(b1-4)GlcNAc(b1-3)Gal(b1-4)GlcNAc(b1-3)Gal(b1-4)GlcNAc(b1-2)Man(a1-3)[Gal(b1-4)GlcNAc(b1-3)Gal(b1-4)GlcNAc(b1-3)Gal(b1-4)GlcNAc(b1-2)Man(a1-6)]Man(b1-4)GlcNAc(b1-4)GlcNAc
# Outline: as §1
# [16] = target: Gal(b1-4)GlcNAc(b1-3)Gal(b1-4)GlcNAc(b1-3)Gal(b1-4)GlcNAc(b1-3)Gal(b1-4)GlcNAc(b1-2)[Gal(b1-4)GlcNAc(b1-3)Gal(b1-4)GlcNAc(b1-3)Gal(b1-4)GlcNAc(b1-3)Gal(b1-4)GlcNAc(b1-6)]Man(a1-6)[Gal(b1-4)GlcNAc(b1-3)Gal(b1-4)GlcNAc(b1-3)Gal(b1-4)GlcNAc(b1-3)Gal(b1-4)GlcNAc(b1-2)Man(a1-3)]Man(b1-4)GlcNAc(b1-4)[Fuc(a1-6)]GlcNAc
# Outline: as §1
# [17] = target: Gal(b1-4)GlcNAc(b1-3)Gal(b1-4)GlcNAc(b1-3)Gal(b1-4)GlcNAc(b1-3)Gal(b1-4)GlcNAc(b1-3)Gal(b1-4)GlcNAc(b1-2)[Gal(b1-4)GlcNAc(b1-3)Gal(b1-4)GlcNAc(b1-3)Gal(b1-4)GlcNAc(b1-3)Gal(b1-4)GlcNAc(b1-3)Gal(b1-4)GlcNAc(b1-6)]Man(a1-6)[Gal(b1-4)GlcNAc(b1-3)Gal(b1-4)GlcNAc(b1-3)Gal(b1-4)GlcNAc(b1-3)Gal(b1-4)GlcNAc(b1-3)Gal(b1-4)GlcNAc(b1-2)Man(a1-3)]Man(b1-4)GlcNAc(b1-4)[Fuc(a1-6)]GlcNAc
# Outline: as §1
# [18] = target: Gal(b1-4)GlcNAc(b1-6)Gal(b1-4)GlcNAc
# Outline: as §1
# Gal3S(b1-3)GlcNAc = target: Gal3S(b1-3)GlcNAc
# Outline: as §1
# Gal3S6S(b1-4)GlcNAc6S = target: Gal3S6S(b1-4)GlcNAc6S
# Outline: as §1
# [19] = target: GalNAc(b1-4)GlcNAc(b1-2)Man(a1-3)[GalNAc(b1-4)GlcNAc(b1-2)Man(a1-6)]Man(b1-4)GlcNAc(b1-4)GlcNAc
# Outline: as §1
# [20] = target: GlcNAc(a1-4)Gal(b1-4)GalNAc
# Outline: as §1
# [21] = target: GlcNAc(b1-3)Gal(b1-4)GlcNAc(b1-2)Man(a1-3)[GlcNAc(b1-3)Gal(b1-4)GlcNAc(b1-2)Man(a1-6)]Man(b1-4)GlcNAc(b1-4)[Fuc(a1-6)]GlcNAc
# Outline: as §1
# [22] = target: GlcNAc(b1-3)Gal(b1-4)GlcNAc(b1-3)Gal(b1-4)GlcNAc(b1-2)Man(a1-3)[GlcNAc(b1-3)Gal(b1-4)GlcNAc(b1-3)Gal(b1-4)GlcNAc(b1-2)Man(a1-6)]Man(b1-4)GlcNAc(b1-4)GlcNAc
# Outline: as §1
# [23] = target: GlcNAc(b1-3)Gal(b1-4)GlcNAc(b1-3)Gal(b1-4)GlcNAc(b1-2)Man(a1-3)[GlcNAc(b1-3)Gal(b1-4)GlcNAc(b1-3)Gal(b1-4)GlcNAc(b1-2)Man(a1-6)]Man(b1-4)GlcNAc(b1-4)[Fuc(a1-6)]GlcNAc
# Outline: as §1
# [24] = target: GlcNAc6S(b1-3)Gal(b1-4)GlcNAc
# Outline: as §1
# Kdn(a2-3)Gal(b1-3)GlcNAc = target: Kdn(a2-3)Gal(b1-3)GlcNAc
# Outline: as §1
# [25] = target: Man(a1-2)Man(a1-3)[Man(a1-6)]Man(a1-6)[Man(a1-2)Man(a1-3)]Man(b1-4)GlcNAc(b1-4)GlcNAc
# Outline: as §1
# [26] = target: Man(a1-2)Man(a1-6)[Man(a1-3)]Man(a1-6)[Man(a1-2)Man(a1-2)Man(a1-3)]Man
# Outline: as §1
# [27] = target: Man(a1-3)[Man(a1-6)]Man(a1-6)[Man(a1-2)Man(a1-3)]Man(b1-4)GlcNAc(b1-4)GlcNAc
# Outline: as §1
# [28] = target: Man(a1-3)[Man(a1-6)]Man(a1-6)[Man(a1-3)]Man(b1-4)GlcNAc(b1-4)GlcNAc
# Outline: as §1
# Man(b1-4)GlcNAc = target: Man(b1-4)GlcNAc
# Outline: as §1
# [29] = target: Neu5Ac(a2-3)Gal(b1-3)GalNAc(b1-3)Gal(a1-4)Gal(b1-4)Glc
# Outline: as §1
# [30] = target: Neu5Ac(a2-3)Gal(b1-3)GlcNAc(b1-2)Man
# Outline: as §1
# [31] = target: Neu5Ac(a2-3)Gal(b1-4)GlcNAc
# Outline: as §1
# [32] = target: Neu5Ac(a2-3)Gal(b1-4)GlcNAc(b1-2)Man(a1-3)[Neu5Ac(a2-3)Gal(b1-4)GlcNAc(b1-2)Man(a1-6)]Man(b1-4)GlcNAc(b1-4)[Fuc(a1-6)]GlcNAc
# Outline: as §1
# [33] = target: Neu5Ac(a2-3)Gal(b1-4)GlcNAc(b1-2)[Neu5Ac(a2-3)Gal(b1-4)GlcNAc(b1-4)]Man(a1-3)[GlcNAc(b1-4)][Neu5Ac(a2-3)Gal(b1-4)GlcNAc(b1-4)Man(a1-6)]Man(b1-4)GlcNAc(b1-4)GlcNAc
# Outline: as §1
# [34] = target: Neu5Ac(a2-3)Gal(b1-4)[Fuc(a1-3)]GlcNAc(b1-3)Gal(b1-4)[Fuc(a1-3)]GlcNAc(b1-3)Gal(b1-4)[Fuc(a1-3)]GlcNAc
# Outline: as §1
# [35] = target: Neu5Ac(a2-3)[Neu5Ac(a2-6)]GalNAc
# Outline: as §1
# [36] = target: Neu5Ac(a2-6)Gal(b1-4)GlcNAc(b1-2)Man(a1-3)[GlcNAc(b1-4)][Neu5Ac(a2-6)Gal(b1-4)GlcNAc(b1-2)Man(a1-6)]Man(b1-4)GlcNAc(b1-4)GlcNAc
# Outline: as §1
# [37] = target: Neu5Ac(a2-8)Neu5Gc(a2-3)Gal(b1-4)GlcNAc
# Outline: as §1
# [38] = target: Neu5Gc(b2-6)Gal(b1-4)GlcNAc
# Outline: as §1
binder,measurement,setting,value
B1,glycan array binding signal (z-score),[1],-1.42
same,glycan array binding signal (z-score),[2],-0.233
same,glycan array binding signal (z-score),[3],-0.436
same,glycan array binding signal (z-score),[4],2.52
same,glycan array binding signal (z-score),[5],2.88
same,glycan array binding signal (z-score),[6],1.09
same,glycan array binding signal (z-score),Fuc(a1-3)GlcNAc,-0.715
same,glycan array binding signal (z-score),[7],-0.689
same,glycan array binding signal (z-score),[8],-0.221
same,glycan array binding signal (z-score),[9],2.48
same,glycan array binding signal (z-score),Gal(a1-3)Gal(b1-4)Glc,-0.838
same,glycan array binding signal (z-score),[10],4.67
same,glycan array binding signal (z-score),[11],-1.22
same,glycan array binding signal (z-score),[12],-1.08
same,glycan array binding signal (z-score),[13],2.97
same,glycan array binding signal (z-score),[14],-0.298
same,glycan array binding signal (z-score),[15],1.92
same,glycan array binding signal (z-score),[16],3.06
same,glycan array binding signal (z-score),[17],1.59
same,glycan array binding signal (z-score),[18],0.063
same,glycan array binding signal (z-score),Gal3S(b1-3)GlcNAc,-0.593
same,glycan array binding signal (z-score),Gal3S6S(b1-4)GlcNAc6S,2.52
same,glycan array binding signal (z-score),[19],2.64
same,glycan array binding signal (z-score),[20],-0.622
same,glycan array binding signal (z-score),[21],0.749
same,glycan array binding signal (z-score),[22],2.91
same,glycan array binding signal (z-score),[23],2.19
same,glycan array binding signal (z-score),[24],0.56
same,glycan array binding signal (z-score),Kdn(a2-3)Gal(b1-3)GlcNAc,-0.752
same,glycan array binding signal (z-score),[25],-1.26
same,glycan array binding signal (z-score),[26],-0.013
same,glycan array binding signal (z-score),[27],-0.447
same,glycan array binding signal (z-score),[28],-0.474
same,glycan array binding signal (z-score),Man(b1-4)GlcNAc,-1.02
same,glycan array binding signal (z-score),[29],0.43
same,glycan array binding signal (z-score),[30],0.26
same,glycan array binding signal (z-score),[31],-0.826
same,glycan array binding signal (z-score),[32],0.415
same,glycan array binding signal (z-score),[33],-0.482
same,glycan array binding signal (z-score),[34],-0.094
same,glycan array binding signal (z-score),[35],-1.44
same,glycan array binding signal (z-score),[36],0.549
same,glycan array binding signal (z-score),[37],12.8
same,glycan array binding signal (z-score),[38],-0.722
